Results filed as inconclusive are left out. Calls of active or inactive are those of the source. Unless noted, calls come from the whole dose curve; as a rule, active = well fitted curve in the direction sought with a large enough effect in the repeat runs; inconclusive = weak or mixed curves; inactive = no such curve, though single readings can be large; an effect the other way counts as inactive or inconclusive.
What was measured:
[1] = qHTS assay to identify small molecule antagonists of the estrogen related receptor (ERR) signaling pathway from Tox21 library - cell viability counter screen (AID 1224834); note: nearly all actives have a fitted effect of over 30% in size; note: potency is the fitted concentration of half-maximal effect
Method in brief: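 Multiplexed viability counter screen in ERR cells: 17.5 h compound exposure at 37 C, CellTiter-Fluor added, 30 min at 37 C/5% CO2, fluorescence read.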

[2] = qHTS assay to identify small molecule agonists of the constitutive androstane receptor (CAR) signaling pathway - cell viability counter screen (AID 1224836); note: nearly all actives have a fitted effect of over 45% in size
Method in brief: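 Double-stable HepG2 hepatoma cells (hCAR plus CYP2B6-2.2kb) are treated for 23 h at 37 C with test compounds in 15-point concentration series. PK11195 at 0.75 uM final is co-added. Cell viability is quantified by CellTiter-Fluor.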

[3] = qHTS assay to identify small molecule antagonists of the constitutive androstane receptor (CAR) signaling pathway - cell viability counter screen (AID 1224837); note: nearly all actives have a fitted effect of over 45% in size
Method in brief: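 Read-out: CellTiter-Fluor fluorescence after 23 hr at 37 C/5% CO2. Cells: HepG2 double-stable for hCAR and CYP2B6-2.2kb. Compounds tested at 15 concentrations in the presence of CITCO, final concentration 50 nM.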

[4] = qHTS assay to identify small molecule antagonists of the estrogen related receptor signaling pathway with the pleiotropic PPARgamma coactivator (PGC) from Tox21 10K library - cell viability counter screen (AID 1224840; active = well fitted cell-killing curve with a large enough effect in the repeat runs, not every such curve was filed as active; note: nearly all actives have a fitted effect of over 40% in size; note: potency is the fitted concentration of half-maximal effect)
Method in brief: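 Fluorescence read-out of CellTiter-Fluor viability reagent, added after cells had been exposed to compound in DMSO for 17.5 h at 37 C; 30 min development at 37 C/5% CO2. Cells: PGC/ERR line, 2,000/well.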

[5] = molecular target: Thyrotropin receptor (Homo sapiens) (UniProt P16473); experiment: qHTS assay to identify small molecule agonists of the thyroid stimulating hormone receptor (TSHR) signaling pathway (AID 1224843; calls by dose curve; note: nearly all actives have a fitted effect of over 45% in size)
Method in brief: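 Agonist-mode screen: TSHR HEK293 cells received test chemicals for half an hour at room temperature, then HTRF cAMP detection reagents for one hour prior to fluorescence measurement. Each chemical ran as a 15-concentration series, triplicated.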

[6] = qHTS assay to identify small molecule agonists of the hypoxia (HIF-1) signaling pathway - cell viability counter screen (AID 1224844; calls by dose curve; note: nearly all actives have a fitted effect of over 50% in size)
Method in brief: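 CellTiter-Glo luminescence read-out, 30 min RT, taken in the same wells as the beta-lactamase HRE reporter assay; HRE-bla ME-180 cells, 0.5% dialyzed FBS, 17 hr compound treatment at 37C, 5% CO2.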

[7] = qHTS assay to identify small molecule agonists of H2AX (AID 1224845; active = well fitted activation curve with a large enough effect in the signal ratio in the repeat runs, not every such curve was filed as active; the % refers to the signal ratio)
Method in brief: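 Wild-type CHO-K1 cells, plated overnight, exposed 3hr at 37C to 15 concentrations (0.76% DMSO final). Lysed, then HTRF anti-pH2AX (S139) cryptate and anti-H2AX-d2 antibodies, 24 hr room temperature; 665/620 nm emission read.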

[8] = qHTS assay to identify small molecule agonists of the hypoxia (HIF-1) signaling pathway (AID 1224846; active = well fitted activation curve with a large enough effect in the signal ratio in the repeat runs, not every such curve was filed as active; the % refers to the signal ratio)
Method in brief: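 Beta-lactamase FRET read-out (CCF4-AM substrate) from ME-180 cells carrying an HRE-driven bla reporter, after 17 hrs compound exposure at 37C/5% CO2. Cells were seeded at 2,000 per well in 0.5% dialyzed FBS medium and preincubated 5 hrs.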

[9] = qHTS assay to identify small molecule agonists of H2AX - cell viability counter screen (AID 1224847; calls by dose curve; note: nearly all actives have a fitted effect of over 30% in size; note: potency is the fitted concentration of half-maximal effect; for activity change, negative = cytotoxicity: top concentration of the series differs between compounds)
Method in brief: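 For this counter screen, overnight-attached CHO-K1 cells received test compounds (15 concentrations, 0.76% DMSO final); 3 hr later at 37C, CellTiter-Glo reagent was added and luminescence recorded after 30 min at room temperature.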

[10] = qHTS RealTime-Glo MT Cell Viability Assay in HepG2 cells - 24 hour (AID 1224867); note: nearly all actives have a fitted effect of over 50% in size; note: potency is the fitted concentration of half-maximal effect
Method in brief: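 qHTS, HepG2, 600 cells/well, RealTime-Glo (NanoLuc + prosubstrate) added with cells; 5 h preincubation; DMSO compound addition; 37 C; luminescence at 0/8/16/24/32/40 h.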

[11] = qHTS RealTime-Glo MT Cell Viability Assay in HEK293 cells - 32 hour (AID 1224868); note: nearly all actives have a fitted effect of over 50% in size; note: potency is the fitted concentration of half-maximal effect; for activity change, negative = cytotoxic: top concentration of the series differs between compounds
Method in brief: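 Assay medium contained NanoLuc luciferase plus cell-permeant prosubstrate, added with HEK293 cells at 600 cells/well. After 5 h at 37 C/5% CO2 compounds were added; plates stayed at 37 C for 40 h with serial luminescence reads.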

[12] = A CellTox Green Cytotoxicity Assay to monitor cytotoxicity in HEK293 cells - 0 hour (AID 1224869); note: nearly all actives have a fitted effect of over 50% in size; note: potency is the fitted concentration of half-maximal effect
Method in brief: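 Read-out: fluorescence of a cell-impermeant cyanine dye staining DNA of dead cells, proportional to cytotoxicity. HEK293, 600 cells/well with reagent, compound (23 nL DMSO) added after 5 h; reads at 0, 8, 16, 24, 32, 40 h.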

[13] = molecular target: Nuclear receptor subfamily 1 group I member 3 (Homo sapiens) (UniProt Q14994); experiment: qHTS assay to identify small molecule antagonists of the constitutive androstane receptor (CAR) signaling pathway (AID 1224838);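 note: HepG2 cells stably expressing hCAR with CYP2B6 luciferase reporter stimulated by CITCO; nearly all actives have a fitted effect of over 40% in size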
Method in brief: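 Read-out: ONE-Glo luciferase luminescence after 30 min at room temperature. HepG2-CYP2B6-hCAR double-stable cells, compounds in 15-point titration plus 50 nM CITCO final, 24 h at 37 C/5% CO2.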

[14] = molecular target: Nuclear receptor subfamily 1 group I member 3 (Homo sapiens) (UniProt Q14994); experiment: qHTS assay to identify small molecule agonists of the constitutive androstane receptor (CAR) signaling pathway (AID 1224839); note: nearly all actives have a fitted effect of over 15% in size; note: potency is the fitted concentration of half-maximal effect;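 for activation: HepG2 cells stably carrying human CAR and a CYP2B6 luciferase reporter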
Method in brief: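 Readout: firefly luciferase luminescence via ONE-Glo. System: HepG2 double-stable for hCAR and CYP2B6-2.2kb. Conditions: 15-point compound titration, PK11195 at 0.75 uM final, 24 h incubation.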

[15] = qHTS assay to identify small molecule antagonists of the estrogen related receptor signaling pathway with the pleiotropic PPARgamma coactivator (PGC) from Tox21 10K library (AID 1224841; call rule not given here; note: potency is the fitted concentration of half-maximal effect)
Method in brief: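 Luminescence read-out (One-Glo luciferase reagent, 30 min at room temperature) from PGC/ERR cells exposed to DMSO-dissolved test compounds for 18 h at 37 C; cells, 2,000 per well, had been preincubated 6 h before compound transfer.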

[16] = qHTS assay to identify small molecule agonists of the estrogen related receptor signaling pathway with the pleiotropic PPARgamma coactivator (PGC) from Tox21 10K library (AID 1224842); note: nearly all actives have a fitted effect of over 15% in size
Method in brief: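 PGC/ERR reporter cell line, 2,000 cells per well, incubated 6 h at 37 C before 23 nL compound in DMSO was added. After 18 h at 37 C, One-Glo luminescence read following 30 min at room temperature.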

[17] = qHTS assay to identify small molecule antagonists of the estrogen related receptor (ERR) signaling pathway from Tox21 library (AID 1224848); note: nearly all actives have a fitted effect of over 50% in size; note: potency is the fitted concentration of half-maximal effect
Method in brief: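 Quantitative high-throughput format: ERR reporter cells (2,000/well) pre-incubated 6 h, treated 18 h at 37 C with compounds in DMSO alongside positive and negative controls, then read by ONE-Glo luminescence.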

[18] = qHTS assay to identify small molecule agonists of the estrogen related receptor (ERR) signaling pathway from Tox21 library (AID 1224849; calls by dose curve; note: nearly all actives have a fitted effect of over 15% in size); conditions: ERR reporter cell line, ONE-Glo luciferase, 18 h
Method in brief: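 Luminescence readout (ONE-Glo, 30 min RT) after 18 h compound exposure at 37 C of NTP-supplied ERR reporter cells; cells were plated 6 h before compound addition by pin tool.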

[19] = qHTS RealTime-Glo MT Cell Viability Assay in HepG2 cells - 40 hour (AID 1224870); note: nearly all actives have a fitted effect of over 50% in size; note: potency is the fitted concentration of half-maximal effect
Method in brief: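 HepG2 cells (600/well) mixed with RealTime-Glo MT reagent, settled 5 h at 37 C/5% CO2 before compound addition. Nonlytic NanoLuc luminescence from viable-cell prosubstrate reduction read repeatedly during 40 h treatment at 37 C.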

[20] = molecular target: Luciferin 4-monooxygenase (Photinus pyralis) (UniProt P08659); experiment: qHTS assay to identify small molecule inhibitors of firefly luciferase (AID 1224835); note: nearly all actives have a fitted effect of over 25% in size
Method in brief: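 Biochemical qHTS: compounds run as interplate titrations against purified firefly enzyme, with D-luciferin and ATP each at its KM concentration. Light output recorded by CCD imaging.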
% is set by controls: 0 for no effect and ±100 for the full control effect.

Nuclear receptor subfamily 1 group I member 3 (Homo sapiens), sequence (Q14994 whole entry, looked up): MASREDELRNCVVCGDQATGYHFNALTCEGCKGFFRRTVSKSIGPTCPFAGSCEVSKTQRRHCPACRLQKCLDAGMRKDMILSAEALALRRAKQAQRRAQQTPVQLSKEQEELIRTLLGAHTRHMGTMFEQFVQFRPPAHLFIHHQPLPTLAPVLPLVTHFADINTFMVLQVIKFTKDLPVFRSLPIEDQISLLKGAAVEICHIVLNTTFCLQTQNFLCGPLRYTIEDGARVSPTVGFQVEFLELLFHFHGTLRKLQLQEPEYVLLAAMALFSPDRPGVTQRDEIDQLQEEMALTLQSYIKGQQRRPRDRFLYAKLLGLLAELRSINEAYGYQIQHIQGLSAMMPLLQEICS
Luciferin 4-monooxygenase (Photinus pyralis), sequence (P08659 whole entry, looked up): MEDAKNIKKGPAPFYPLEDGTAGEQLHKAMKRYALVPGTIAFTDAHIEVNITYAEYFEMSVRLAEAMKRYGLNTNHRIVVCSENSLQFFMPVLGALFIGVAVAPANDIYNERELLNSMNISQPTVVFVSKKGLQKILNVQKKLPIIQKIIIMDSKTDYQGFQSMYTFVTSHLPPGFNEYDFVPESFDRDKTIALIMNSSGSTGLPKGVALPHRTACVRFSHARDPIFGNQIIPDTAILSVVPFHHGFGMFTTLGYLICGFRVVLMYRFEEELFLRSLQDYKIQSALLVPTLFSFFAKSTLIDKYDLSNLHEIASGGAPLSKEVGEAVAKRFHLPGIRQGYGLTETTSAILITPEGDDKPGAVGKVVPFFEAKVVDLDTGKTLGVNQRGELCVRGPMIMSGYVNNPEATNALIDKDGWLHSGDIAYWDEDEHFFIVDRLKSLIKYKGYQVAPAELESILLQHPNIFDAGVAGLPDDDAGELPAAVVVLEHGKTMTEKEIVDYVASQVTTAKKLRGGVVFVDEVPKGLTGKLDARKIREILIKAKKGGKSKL
Thyrotropin receptor (Homo sapiens), sequence (P16473 whole entry, looked up): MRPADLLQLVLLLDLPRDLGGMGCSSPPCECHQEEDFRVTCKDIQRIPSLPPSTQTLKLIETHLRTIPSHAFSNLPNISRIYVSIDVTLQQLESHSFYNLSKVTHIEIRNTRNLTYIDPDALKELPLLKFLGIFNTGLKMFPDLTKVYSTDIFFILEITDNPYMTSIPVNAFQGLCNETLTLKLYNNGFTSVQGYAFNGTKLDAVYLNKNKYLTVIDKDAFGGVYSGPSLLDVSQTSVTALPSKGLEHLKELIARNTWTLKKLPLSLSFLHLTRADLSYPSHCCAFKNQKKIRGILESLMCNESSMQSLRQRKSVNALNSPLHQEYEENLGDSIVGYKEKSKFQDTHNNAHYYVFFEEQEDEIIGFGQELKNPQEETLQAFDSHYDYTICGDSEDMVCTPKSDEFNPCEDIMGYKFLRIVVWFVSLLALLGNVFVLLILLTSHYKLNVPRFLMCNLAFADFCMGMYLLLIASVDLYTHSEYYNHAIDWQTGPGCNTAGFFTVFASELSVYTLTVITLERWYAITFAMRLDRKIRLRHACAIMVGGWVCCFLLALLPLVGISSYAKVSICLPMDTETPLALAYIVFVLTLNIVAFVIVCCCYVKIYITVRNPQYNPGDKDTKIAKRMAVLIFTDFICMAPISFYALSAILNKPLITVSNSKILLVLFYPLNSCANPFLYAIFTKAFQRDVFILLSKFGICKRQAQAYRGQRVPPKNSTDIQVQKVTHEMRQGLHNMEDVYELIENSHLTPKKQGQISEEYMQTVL

O[C@@H]([C@H](O)[C@H](O)CBr)[C@H](O)CBr
inactive: Potency [1] | Potency [2] | Potency [3] | Potency [4] | Potency [5] | Potency [6] | Potency [7] | Potency [8] | Potency [9] | Potency [10] | Potency [11] | Potency [12]

Cc1cc(C(C)(C)C)cc(C)c1CC1=NCCN1
inactive: Potency [1] | Potency [2] | Potency [3] | Potency [13] | Potency [14] | Potency [4] | Potency [15] | Potency [16] | Potency [5] | Potency [6] | Potency [7] | Potency [9] | Potency [17] | activity change, positive = activation ([18]; at 42.5 µM (top of the series)) -3.5% | Potency [10] | Potency [11] | Potency [12] | Potency [19]

Sc1nc2ccccc2s1
inactive: Potency [1] | Potency [2] | Potency [3] | Potency [13] | Potency [14] | Potency [15] | Potency [16] | Potency [5] | Potency [8] | Potency [9] | Potency [17] | activity change, positive = activation ([18]; at 92.4 µM (top of the series)) 0.0626% | Potency [10] | Potency [12]

CCC(C)n1ncn(-c2ccc(N3CCN(c4ccc(OC[C@H]5CO[C@](Cn6cncn6)(c6ccc(Cl)cc6Cl)O5)cc4)CC3)cc2)c1=O (stereo partly drawn)
active: Potency [1] 3.76 µM
inactive: Potency [2] | Potency [3] | Potency [13] | Potency [14] | Potency [4] | Potency [5] | Potency [7] | Potency [9] | Potency [12]

CNC(=O)c1ccccc1Sc1ccc2c(/C=C/c3ccccn3)n[nH]c2c1
active: Potency [1] 26.6 µM | Potency [14] 1.06 µM | Potency [11] 9.52 µM
inactive: Potency [2] | Potency [13] | Potency [5] | Potency [6] | Potency [8] | Potency [10] | Potency [12] | Potency [19]

Cc1cc(C)c(/C=C2\C(=O)Nc3ccccc32)[nH]1
active: Potency [12] 10.7 µM
inactive: Potency [1] | Potency [2] | Potency [3] | Potency [4] | Potency [5] | Potency [9] | Potency [17] | activity change, positive = activation ([18]; at 42.5 µM (top of the series)) 5.59% | Potency [10] | Potency [11] | Potency [19]

CC(C)(C)CC(C)(C)c1ccc(Nc2ccc(C(C)(C)CC(C)(C)C)cc2)cc1
inactive: viability change, negative = cytotoxic [1] 0.525% [at 8.39 µM] | viability change, negative = cytotoxic [2] -0.428% [at 8.39 µM] | activity change, negative = cytotoxicity [3] 7.27% [at 8.39 µM] | activity, negative = inhibition [13] 33.1% [at 8.39 µM] | viability change, negative = cytotoxic [4] -0.792% [at 8.39 µM] | activation [5] 21.9% [at 8.39 µM] | activity change, negative = cytotoxicity [6] 0.53% [at 6.97 µM] | activation (H2AX phosphorylation) [7] 0.788% [at 14 µM] | activation [8] 3.2% [at 7.01 µM] | activity change, negative = cytotoxicity [9] 0.45% [at 14 µM] | activity change, negative = cytotoxicity [10] 0.0274% [at 6.97 µM] | activity change, negative = cytotoxic [11] 9.22% [at 6.97 µM] | cytotoxicity [12] 3.78% [at 6.97 µM]

Cc1cc(-c2ccc(N=Nc3cc(S(=O)(=O)O)c4ccccc4c3N)c(C)c2)ccc1N=Nc1cc(S(=O)(=O)O)c2ccccc2c1N
inactive: Potency [1] | Potency [20] | Potency [14] | Potency [4] | Potency [5] | Potency [7] | Potency [8] | activity change, positive = activation ([18]; at 92.4 µM (top of the series)) -50.3% | Potency [10] | Potency [12] | Potency [19]
active: Potency [15] 12.3 µM | Potency [9] 80.4 µM | Potency [17] 5.48 µM | Potency [11] 2.2 µM

CN(C)C(=O)COC(=O)Cc1ccc(OC(=O)c2ccc(N=C(N)N)cc2)cc1
inactive: Potency [1] | Potency [2] | Potency [4] | Potency [15] | Potency [16] | Potency [5] | Potency [8] | Potency [9] | Potency [17] | activity change, positive = activation ([18]; at 42.5 µM (top of the series)) -1.22% | Potency [10] | Potency [11] | Potency [12] | Potency [19]

O=C1OC2(c3ccc(O)cc3Oc3cc(O)ccc32)c2ccc(N=C=S)cc21
inactive: Potency [1] | Potency [20] | Potency [4] | Potency [5] | Potency [6] | Potency [9] | Potency [17] | activity change, positive = activation ([18]; at 92.4 µM (top of the series)) 3.25% | Potency [19]
active: Potency [12] 22.3 µM

O=c1[nH]c2ccccc2n1CCCN1CCN(C(c2ccccc2)c2ccccc2)CC1
inactive: Potency [20] | Potency [14] | Potency [5] | Potency [12]
active: Potency [1] 23.7 µM | Potency [4] 23.7 µM | Potency [10] 23.9 µM | Potency [19] 23.9 µM

COC(C)=O
inactive: Potency [1] | Potency [2] | Potency [3] | Potency [13] | Potency [14] | Potency [4] | Potency [6] | Potency [8] | Potency [9] | Potency [10] | Potency [11] | Potency [12] | Potency [19]

CCC(CC)C(C)CCOC(C)=O (stereo not drawn)
inactive: Potency [1] | Potency [2] | Potency [3] | Potency [13] | Potency [14] | Potency [4] | Potency [5] | Potency [6] | Potency [8] | Potency [9] | Potency [10] | Potency [12] | Potency [19]

CCO[Si](OCC)(OCC)OCC
inactive: Potency [1] | Potency [2] | Potency [13] | Potency [14] | Potency [4] | Potency [5] | Potency [6] | Potency [7] | Potency [8] | Potency [9] | Potency [10] | Potency [11] | Potency [12] | Potency [19]

C=CC(=O)OCCOC(=O)C=C
inactive: Potency [1] | Potency [2] | Potency [3] | Potency [13] | Potency [14] | Potency [4] | Potency [5] | Potency [9] | Potency [10] | Potency [12]

NC(=O)c1cccc([N+](=O)[O-])c1
inactive: Potency [1] | Potency [2] | Potency [4] | Potency [5] | Potency [6] | Potency [7] | Potency [8] | Potency [9] | Potency [10] | Potency [11] | Potency [12]
